ELG1 genotox = genotoxicity induction in ELG1-luciferase HEK293T cells; HEK293T ELG1-luciferase reporter, luminescence, 16 h; Potency, µM (top dose mostly 46 µM), hits mostly activators; actives 1.3% (n = 330,000); AID 504466; also: nearly all actives have a fitted effect of over 60% in size
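Genotoxicity was scored as increased ELG1-luciferase reporter signal, measured by ONE-Glo luminescence (30 min, room temperature). Compound or vehicle exposure of the HEK293T reporter cells lasted 16 hr at 37°C.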
SMN2 splice enh = increases expression of the SMN2 splice variant. HEK293 SMN2-luciferase splicing reporter, luminescence, 30-36 h. actives 2.8% (n = 210,000). Potency, µM (highest dose often 46.1 µM), hits mostly activators; also: nearly all actives have a fitted effect of over 55% in size
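HEK293 cells carry an SMN2 minigene-luciferase reporter in which exon 7 inclusion puts luciferase in frame. Cells were seeded at 2000 cells/well, attached for 10-12 hours, then exposed to compounds for 30-36 hours at 37C before ONE-Glo luminescence.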
NPC1 prom act = NPC1 promoter activation; Potency, µM (series often up to 9.22 µM), most hits filed as activators; actives 2.4% (n = 320,000); Huh7 NPC1 promoter luciferase reporter, 24 h; also: nearly all actives have a fitted effect of over 60% in size
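NPC1 promoter–luciferase Huh7 cells; 24 h compound; luminescence.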
Rab9 promoter act = activators of Rab9 promoter; Potency, µM (doses to about 9.22 µM), actives largely listed as activators; Huh7 Rab9 promoter-luciferase reporter, luminescence, 24 h; actives 2.8% (n = 320,000); also: nearly all actives have a fitted effect of over 60% in size
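Luminescence read-out: Huh7 cells stably expressing Rab9-luciferase, treated 24 h with compound at 37 °C, then lysed with luciferase reagent for 10 min at ambient before reading.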
FLuc counter = firefly luciferase modulation, counter-screen for miR-21 project. AID 588342. Potency, µM (titrated, usually from 57.5 µM), usual class: inhibitors. P08659. actives 6.9% (n = 360,000). purified FLuc, Km substrates, luminescence inhibition; also: nearly all actives have a fitted effect of over 55% in size
Target sequence (P08659 whole entry, looked up): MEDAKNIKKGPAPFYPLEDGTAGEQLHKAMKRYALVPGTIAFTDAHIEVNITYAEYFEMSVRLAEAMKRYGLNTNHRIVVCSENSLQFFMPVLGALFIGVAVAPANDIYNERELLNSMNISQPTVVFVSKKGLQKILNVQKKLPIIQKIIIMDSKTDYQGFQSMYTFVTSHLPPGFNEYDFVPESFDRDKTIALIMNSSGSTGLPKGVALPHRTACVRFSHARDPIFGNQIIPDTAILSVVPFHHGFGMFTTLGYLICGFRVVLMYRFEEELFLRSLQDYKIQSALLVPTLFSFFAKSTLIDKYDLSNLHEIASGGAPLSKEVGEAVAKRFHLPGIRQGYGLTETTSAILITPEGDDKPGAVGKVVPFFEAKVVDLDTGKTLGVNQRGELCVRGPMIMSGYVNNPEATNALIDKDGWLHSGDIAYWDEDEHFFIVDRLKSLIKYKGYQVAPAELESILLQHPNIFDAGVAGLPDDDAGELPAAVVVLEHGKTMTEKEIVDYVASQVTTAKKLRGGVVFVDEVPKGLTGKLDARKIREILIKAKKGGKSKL
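Purified P. pyralis luciferase, 10 nM final, with Km-level 10 uM D-luciferin and 10 uM ATP in 50 mM Tris acetate pH 7.5, 10 mM Mg acetate, 0.01% Tween-20, 0.05% BSA; 6-point qHTS titration about 60 µM downward; luminescence read.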
Each line names hits and unclear results; the compound was inactive in the other large screens. An excerpt weighted towards active compounds, which were near 7.5% of everything screened. Calls follow the shape of the dose curve; as a rule, active = well fitted curve in the direction sought with a large enough effect; inconclusive = small, poorly fitted or top-dose-only effect, or another doubt; inactive = no such curve, though single readings can be large; an effect the other way counts as inactive or inconclusive.

COCc1cc(=O)n2c(-c3ccc(C)cc3)n[nH]c2n1	SMN2 splice enh inconclusive, FLuc counter 9.53µM
O=C(O)c1ccc(O)c(N2C(=O)Nc3ccccc3N2O)c1	none
COc1cc(C(=O)OCC(=O)NC2CCCCC2)cc(OC)c1OC	none (no result: SMN2 splice enh, NPC1 prom act, Rab9 promoter act, FLuc counter)
c1ccc(Oc2cccc(OCCCCSc3ncccn3)c2)cc1	none
CN1CCN(C(CNC(=O)c2ccccc2)c2ccc3c(c2)OCO3)CC1 (stereo not given)	none (no result: ELG1 genotox, SMN2 splice enh, NPC1 prom act, Rab9 promoter act)
CCC1=C2CC[C@H]3C(=O)N(CC(=O)OC)C(=O)[C@H]3[C@H]2[C@@]2(Cc3ccccc3)C(=NCCc3c[nH]c4ccccc34)OC(=O)N2C1=O	none (no result: ELG1 genotox, NPC1 prom act, Rab9 promoter act, FLuc counter)
CN1CCN(/C=N/c2sc3c(c2C#N)CCCCC3)CC1	ELG1 genotox inconclusive, SMN2 splice enh 16µM, NPC1 prom act 2.5µM, Rab9 promoter act 2.2µM, FLuc counter 12µM
O=C(COc1ccc(F)cc1)Nc1nnc(C2CCCCC2)s1	none (no result: SMN2 splice enh)
COc1cc(OC)cc(C(=O)NCCOc2ccccc2)c1	ELG1 genotox 12µM, NPC1 prom act 1.6µM, Rab9 promoter act 1µM, FLuc counter inconclusive
Clc1ccc2nc(N3CCN(c4ccccc4)CC3)sc2c1	ELG1 genotox inconclusive, SMN2 splice enh 3.2µM, NPC1 prom act 1.4µM, Rab9 promoter act 0.89µM, FLuc counter 0.6µM
COc1ccc(/C=N/Nc2nccnc2Cl)c(OC)c1	ELG1 genotox inconclusive, Rab9 promoter act inconclusive, FLuc counter 11µM
O=C(N/N=C\c1ccc2c(c1)OCO2)c1cncc(Br)c1	FLuc counter inconclusive (no result: SMN2 splice enh)
CC1=C(C(=O)Nc2cc(C(=O)NCCC(C)C)ccc2C)SCCO1	none (no result: SMN2 splice enh)
O=C(NC(=S)Nc1ccc(CN2CCOCC2)cc1)c1ccco1	ELG1 genotox inconclusive, Rab9 promoter act inconclusive, FLuc counter 17µM (no result: SMN2 splice enh)
CCCc1nn(C)c(C(=O)Nc2ccc(C)c(C)c2)c1Cl	ELG1 genotox inconclusive, SMN2 splice enh 6.3µM, NPC1 prom act inconclusive, Rab9 promoter act 3.2µM, FLuc counter 11µM
Cc1ccnc(NC(=O)C2CC(=O)N(c3ccc4c(c3)OCCO4)C2)c1 (stereo not given)	ELG1 genotox 0.517µM, FLuc counter 4.78µM (no result: SMN2 splice enh)
O=C(CSc1ncn[nH]1)N/N=C/c1ccc(Br)cc1	FLuc counter 15µM (no result: SMN2 splice enh)
CSc1ccc(CCNC(=O)c2ccc3c(c2)nc2n3CCC(C)C2)cc1 (stereo not given)	none (no result: ELG1 genotox, SMN2 splice enh, NPC1 prom act, Rab9 promoter act)
CCOC(=O)c1ccc(NC(=O)Nc2cccc(C)n2)cc1	ELG1 genotox inconclusive
Cc1cccc(OCC(=O)N/N=C/c2ccccc2C(=O)O)c1	FLuc counter inconclusive
Cc1ccc(-n2c(O)c(/C=N/Nc3ccc(S(=O)(=O)N4CCOCC4)cc3[N+](=O)[O-])c3ccccc3c2=O)c(C)c1	FLuc counter 24µM
Cc1cc(=O)[nH]c(N/N=C/c2cccs2)n1	FLuc counter 17µM
CCc1c(C(=O)Nc2ccc(OC)c(Cl)c2)[nH]c(C)c1C(C)=O	FLuc counter inconclusive
CCOCCOC(=O)c1cccc(NC(=O)OCC)c1	none
N#Cc1c(N)sc2c1CCCCCC2	FLuc counter inconclusive (no result: SMN2 splice enh)
CC(NCCOc1ccccc1F)C(=O)Nc1ccc(S(N)(=O)=O)cc1 (stereo not given)	none (no result: SMN2 splice enh)
CCOc1ccc(OCc2ccc(C(=O)Nc3ccc(Cl)cn3)o2)cc1	SMN2 splice enh 18µM, NPC1 prom act inconclusive, FLuc counter inconclusive
Cn1nccc1C(=O)N/N=C/c1ccccc1[N+](=O)[O-]	ELG1 genotox inconclusive, NPC1 prom act 2.5µM, Rab9 promoter act 2.8µM, FLuc counter 13µM (no result: SMN2 splice enh)
Clc1nccnc1N/N=C/c1ccc(Br)cc1	ELG1 genotox inconclusive, NPC1 prom act 2µM, Rab9 promoter act 2µM, FLuc counter 9.5µM (no result: SMN2 splice enh)
O=C(CSc1ccc2ccccc2c1)Nc1ccncc1	FLuc counter inconclusive
CC(C)(C)c1ccc(C(=O)NC(=S)NCC2CCCO2)cc1 (stereo not given)	FLuc counter 26.9µM (no result: SMN2 splice enh)
CCCC(=O)Nc1nc(-c2ccc(OC)cc2)cs1	ELG1 genotox inconclusive, SMN2 splice enh inconclusive, Rab9 promoter act inconclusive, FLuc counter inconclusive
